Test [1] can be described thus: Primary qHTS for inhibitors of nuclear receptor binding SET domain protein 2 (NSD2) in an RCH-ACV wild type WT cells (2C) (AID 1645877; note: nearly all actives have a fitted effect of over 70% in size; note: potency is the fitted concentration of half-maximal effect). (qHTS replaces the single test concentration by a dilution series.)
Test [2] can be described thus: NCATS anti-infectives library activity on HEK293 viability as a counter-qHTS vs the C. elegans viability qHTS (AID 1745854). Note: % is set by controls: 0 for no effect and ±100 for the full control effect. An outline of the steps: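 CellTiter-Glo luminescence, read on a CCD imager, scored viability of HEK293 cells after 24 hr compound exposure at 37C. Library tested in several concentrations, 1:5 steps, up to 41.7 uM; digitonin served as control.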

Test [3] concerns the target Glutathione peroxidase 1 (Homo sapiens) (UniProt P07203). The experiment in a line: Primary qHTS Assay for Inhibitors of Recombinant Selenoprotein Glutathione Peroxidase 1 (GPX1) (AID 1845191). Note: nearly all actives have a fitted effect of over 65% in size. An outline of the steps: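 GR-coupled readout: NADPH consumption tracked by fluorescence, ex 340/em 450 nm, at t=0 and after 15 min at RT. Final mix 10 nM GPX1, 1 mM GSH, 0.5 mM CHP, 0.5 mM NADPH, 100 nM GR, 0.01% BSA, following 30 min enzyme–compound preincubation.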

The target of test [4] is Phospholipid hydroperoxide glutathione peroxidase GPX4 (Homo sapiens) (UniProt P36969). The experiment in a line: Primary qHTS Assay for Inhibitors of Recombinant Selenoprotein Glutathione Peroxidase 4 (GPX4) (AID 1845192). For activity change, negative = inhibition: % is set by controls: 0 for no effect and ±100 for the full control effect. Note: nearly all actives have a fitted effect of over 65% in size. An outline of the steps:
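Steps: GPX4 plus compound, 30 min RT; add GR/GSH/NADPH master mix; start with cumene hydroperoxide; read 340/450 nm fluorescence at 0 and 15 min. Finals were 200 nM GPX4, 1 mM GSH, 0.5 mM CHP, 0.5 mM NADPH, 100 nM GR.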

The target of test [5] is Luciferin 4-monooxygenase (Photinus pyralis) (UniProt P08659). Description: Primary firefly luciferase (FLuc) qHTS assay for identification of artifact compounds. (AID 1845220).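 For activity change, negative = inhibition: plate controls were DMSO vehicle for no effect and no enzyme for full effect.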 Note: nearly all actives have a fitted effect of over 60% in size. An outline of the steps: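 Titrated compounds were incubated 15 min at RT, protected from light, with luciferin and ATP at 10 uM; reaction started with 10 nM FLuc, luminescence imaged at 5 min, and concentration-response fitted by Hill equation.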

Test [6] can be described thus: Primary fluorescence-based thiol-reactive (MSTI) qHTS assay for identification of artifact compounds. (AID 1845221). Note: nearly all actives have a fitted effect of over 65% in size. Note: potency is the fitted concentration of half-maximal effect. An outline of the steps: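 qHTS titration of compound; 4 uM MSTI, PBS pH 7.4, 2% DMSO; 1 h RT, dark; fluorescence 525/598 nm; normalized to Acetyl-MSTI and MSTI; 4-parameter Hill fit.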
Test [7] deals with Nanoluciferase (engineered Oplophorus gracilirostris luciferase). The experiment in a line: Primary Nanoluciferase (NLuc) qHTS assay for identification of artifact compounds. (AID 1845222).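 Note: NLuc secreted into diluted conditioned medium of S16 cells; 0% = DMSO and -100% = no enzyme.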 Summed up:
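qHTS format, against NLuc in S16 cell-conditioned medium. Nano-Glo substrate 1:100 was added after 15 min at room temperature. Luminescence was taken after a further 5 min.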

The nature of test [8]: Primary redox qHTS assay for identification of artifact compounds. (AID 1845223).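 Note: 0% = DMSO and 100% = reference compound.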 Summed up:
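Redox-cycling detection via DTT (250 uM final) oxidation coupled to Amplex Red (25 uM)/HRP (250 mU/mL) in HBSS. 15 min preincubation plus 30 min after DTT, room temperature. Ex/Em 525/598 nm; 4-parameter Hill fit against DMSO and 10 uM DA3003.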

Test [9] is described as follows: Viability counterscreen for antagonist of constitutive androstane receptor (CAR) against the NCATS DSHEA and TCM libraries (AID 1794837).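 Note: compound exposure lasted 24 h before viability reading; 0% is about no effect.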 An outline of the steps: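 Counterscreen performed in a 1536-well qHTS format using HepG2-CYP2B6-hCAR cells; samples titrated in the presence of 48 uM CITCO, with viability measured fluorometrically (405/540 nm) after 24 h.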
Test [10] in a line: Viability counterscreen for agonist of constitutive androstane receptor (CAR) against the NCATS DSHEA and TCM libraries (AID 1794838).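 Note: cells exposed to compound for 24 h; 0% is about no effect.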 An outline of the steps: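 Multiplexed counterscreen: after 24 h compound exposure with 0.75 uM PK11195, HepG2-CYP2B6-hCAR viability was quantified fluorimetrically (CellTiter-Fluor, 405/540 nm) prior to the ONE-Glo luciferase read.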
For orientation: Counterscreens check selectivity or assay interference.

Test [11] concerns the target Nuclear receptor subfamily 1 group I member 3 (Homo sapiens) (UniProt Q14994). The experiment in a line: Primary qHTS for agonist of constitutive androstane receptor (CAR) against the NCATS DSHEA and TCM libraries (AID 1794839).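 Note: HepG2 cells expressing human CAR with a CYP2B6 reporter plus PK11195 antagonist; luciferase reporter luminescence read with ONE-Glo; 0% is about no effect.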 Summed up:
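Concentration–response screen in HepG2-CYP2B6-hCAR cells under 0.75 µM PK11195; 24 h exposure; luminescent reporter signal with multiplexed fluorescent viability.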

Test [12] can be described thus: HepG2 viability counterscreen (readout 2: ATP content) against the NCATS DSHEA and TCM libraries (AID 1794840).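 Note: HepG2 cells exposed to substances for about 24 h; 0% is about no effect.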 Summed up: (§1)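 After HepG2 cells attach for ~4 h, substances are added and incubated ~24 h at 37C, 5% CO2. GF-AFC fluorescence then CellTiter-Glo luminescence give protease and ATP readouts.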
Test [13] is described as follows: HepG2 viability counterscreen (readout 1: protease activity) against the NCATS DSHEA and TCM libraries (AID 1794841).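 Note: cells exposed to compounds for about 24 h before the protease read; 0% is about no effect.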 Summed up:
as §1

Test [14] addresses Cytochrome P450 3A4 (Homo sapiens) (UniProt P08684). The experiment in a line: qHTS for inhibitors of CYP3A4 against the NCATS DSHEA and TCM libraries (AID 1919971).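 Note: % is set by controls: 0 for no effect and ±100 for the full control effect; inhibition lowers luminescence from luciferin made by CYP3A4.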 Summed up:
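Substances were tested against enzyme with a pro-luciferin substrate; minus-enzyme wells served as background. After NADPH-initiated oxidation (30-45 min, RT), light was generated with P450-Glo reagent.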

Test [15] in a line: NCATS anti-infectives library activity on the primary C. elegans qHTS viability assay (AID 1745855; calls by dose curve; note: potency is the fitted concentration of half-maximal effect). Summed up: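 Titration-based screen in worms: eggs hatched overnight in M9, L1 larvae fed TOP10 capsules in S medium with compound, incubated 21 °C for 7 days; fluorescent objects gated by size and intensity at days 0, 3 and 7.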
For test [16], the target named is Catechol O-methyltransferase (Homo sapiens) (UniProt P21964). The experiment in a line: Confirmatory Screen for Target Class Profiling of Small Molecule Inhibitors of Methyltransferases (AID 1745852; calls by dose curve; for activity change, negative = inhibition: % is set by controls: 0 for no effect and ±100 for the full control effect). The note with it: MTase-Glo luminescence, SAH detection, recombinant enzyme; measured here: COMT max response; stronger effect = lower value.
In test [17] the target is Guanidinoacetate N-methyltransferase (Homo sapiens) (UniProt Q14353). The test is described as above. The note with it: activity change, negative = inhibition: at 57.3 µM (top of the series) unless noted.
Test [18] concerns the target Nicotinamide N-methyltransferase (Homo sapiens) (UniProt P40261). The test is described as above. The note with it: MTase-Glo luminescence, SAH detection, recombinant enzyme; measured here: NNMT max response; stronger effect = lower value.
In test [19] the target is Phenylethanolamine N-methyltransferase (Homo sapiens) (UniProt P11086). The description is as above. The note with it: MTase-Glo luminescence, SAH detection, recombinant enzyme; measured here: PNMT max response; stronger effect = lower value.

Values joined by “and” are separate entries in the source; they are usually repeats but may differ in a detail not shown here. Equal values may be shown once. Records with an inconclusive call do not appear. Active and inactive are the calls of the source. Unless noted, calls come from the whole dose curve; as a rule, active = well fitted curve in the direction sought with a large enough effect; inconclusive = small, poorly fitted or top-dose-only effect, or another doubt; inactive = no such curve, though single readings can be large; an effect the other way counts as inactive or inconclusive.

Sequence of Glutathione peroxidase 1 (Homo sapiens) (P07203 whole entry, looked up): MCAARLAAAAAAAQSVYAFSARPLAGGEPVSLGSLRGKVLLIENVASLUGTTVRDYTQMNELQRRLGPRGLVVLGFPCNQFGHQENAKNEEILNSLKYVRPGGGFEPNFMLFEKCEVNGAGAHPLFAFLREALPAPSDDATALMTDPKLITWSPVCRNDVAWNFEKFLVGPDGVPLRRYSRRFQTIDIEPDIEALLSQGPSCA
Sequence of Phospholipid hydroperoxide glutathione peroxidase GPX4 (Homo sapiens) (P36969 whole entry, looked up): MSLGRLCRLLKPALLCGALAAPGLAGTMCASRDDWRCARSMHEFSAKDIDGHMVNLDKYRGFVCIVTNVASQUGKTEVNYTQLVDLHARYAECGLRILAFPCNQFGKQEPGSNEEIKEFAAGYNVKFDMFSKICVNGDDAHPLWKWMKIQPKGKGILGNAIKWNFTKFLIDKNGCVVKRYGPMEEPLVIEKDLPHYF
Sequence of Nuclear receptor subfamily 1 group I member 3 (Homo sapiens) (Q14994 whole entry, looked up): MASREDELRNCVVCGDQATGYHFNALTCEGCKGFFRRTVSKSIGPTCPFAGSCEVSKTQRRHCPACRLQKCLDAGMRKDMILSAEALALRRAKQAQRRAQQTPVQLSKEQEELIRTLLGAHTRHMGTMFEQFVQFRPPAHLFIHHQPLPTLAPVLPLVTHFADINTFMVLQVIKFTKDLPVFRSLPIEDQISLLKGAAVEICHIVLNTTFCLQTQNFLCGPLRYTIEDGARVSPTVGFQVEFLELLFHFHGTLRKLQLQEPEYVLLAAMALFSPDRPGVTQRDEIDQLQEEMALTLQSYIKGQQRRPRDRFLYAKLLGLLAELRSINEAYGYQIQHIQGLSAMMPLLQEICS
Sequence of Cytochrome P450 3A4 (Homo sapiens) (P08684 whole entry, looked up): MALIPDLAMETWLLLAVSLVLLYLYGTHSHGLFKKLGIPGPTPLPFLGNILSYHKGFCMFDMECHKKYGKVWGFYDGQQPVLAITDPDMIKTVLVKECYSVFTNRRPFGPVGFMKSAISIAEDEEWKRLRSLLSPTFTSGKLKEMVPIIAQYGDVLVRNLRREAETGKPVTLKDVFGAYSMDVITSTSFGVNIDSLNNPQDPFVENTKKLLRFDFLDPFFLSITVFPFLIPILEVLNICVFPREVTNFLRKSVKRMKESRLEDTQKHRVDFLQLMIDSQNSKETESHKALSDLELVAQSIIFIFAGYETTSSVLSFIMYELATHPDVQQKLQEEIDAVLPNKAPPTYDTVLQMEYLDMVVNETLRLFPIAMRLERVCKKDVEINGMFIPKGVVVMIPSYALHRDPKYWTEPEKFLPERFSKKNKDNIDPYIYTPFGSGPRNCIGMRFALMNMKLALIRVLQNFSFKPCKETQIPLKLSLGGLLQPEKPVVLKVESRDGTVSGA
Sequence of Phenylethanolamine N-methyltransferase (Homo sapiens) (P11086 whole entry, looked up): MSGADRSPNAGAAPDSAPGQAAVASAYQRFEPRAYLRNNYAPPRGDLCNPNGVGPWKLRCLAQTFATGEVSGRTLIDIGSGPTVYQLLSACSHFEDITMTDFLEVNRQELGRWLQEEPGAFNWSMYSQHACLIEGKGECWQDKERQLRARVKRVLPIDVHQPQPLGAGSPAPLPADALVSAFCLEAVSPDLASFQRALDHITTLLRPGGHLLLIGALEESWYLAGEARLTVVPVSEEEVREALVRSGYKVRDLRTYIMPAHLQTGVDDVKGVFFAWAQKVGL
Sequence of Nicotinamide N-methyltransferase (Homo sapiens) (P40261 whole entry, looked up): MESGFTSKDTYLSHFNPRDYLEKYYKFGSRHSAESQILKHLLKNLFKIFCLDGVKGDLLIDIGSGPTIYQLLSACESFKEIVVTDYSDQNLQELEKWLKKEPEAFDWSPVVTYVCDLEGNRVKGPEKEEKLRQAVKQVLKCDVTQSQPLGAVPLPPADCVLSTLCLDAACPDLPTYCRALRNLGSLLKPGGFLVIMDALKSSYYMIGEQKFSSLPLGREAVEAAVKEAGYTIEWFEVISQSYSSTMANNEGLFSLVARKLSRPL
Sequence of Catechol O-methyltransferase (Homo sapiens) (P21964 whole entry, looked up): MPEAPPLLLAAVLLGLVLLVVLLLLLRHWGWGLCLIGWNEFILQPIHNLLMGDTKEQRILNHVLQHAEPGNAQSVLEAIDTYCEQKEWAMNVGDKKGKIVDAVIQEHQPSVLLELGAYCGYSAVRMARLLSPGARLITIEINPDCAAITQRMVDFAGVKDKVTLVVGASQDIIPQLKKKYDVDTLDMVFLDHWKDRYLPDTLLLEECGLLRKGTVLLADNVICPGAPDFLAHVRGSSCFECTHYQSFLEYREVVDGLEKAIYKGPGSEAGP

Turning to `CCO[C@@H]1OC(=O)C[C@@H]1NC(=O)[C@@H]1CCCN1C(=O)[C@@H](NC(=O)c1ccc(N)c(Cl)c1)C(C)(C)C`, the Potency result in test [1], in test [2], in test [3], in test [4], in [5] and in test [6] was “inactive” throughout. For the same compound, the Potency result in [7] and in [8] was “inactive” throughout.

With `CN1CCc2nc(C(=O)N[C@@H]3C[C@@H](C(=O)N(C)C)CC[C@@H]3NC(=O)C(=O)Nc3ccc(Cl)cn3)sc2C1`, the Potency entry in test [1], in test [2], in [3], in test [4], in test [5] and in test [6] was “inactive” throughout. In test [7], the Potency entry was “inactive”.

`CC(C)=CCC[C@](C)(O)[C@H]1CC[C@]2(C)[C@@H]1[C@H](O)CC1[C@@]3(C)CC[C@H](O)C(C)(C)[C@@H]3[C@@H](O[C@@H]3O[C@H](CO)[C@@H](O)[C@H](O)[C@H]3O[C@@H]3O[C@H](CO)[C@@H](O)[C@H](O)[C@H]3O)C[C@]12C` (stereo not given in full): the Potency entry in test [1], in [3], in [4], in [5], in test [6] and in test [7] was “inactive” in each case. In addition, the Potency entry in [8] was “inactive”. Moreover, the outcome in test [9], in [10], in [11], in test [12], in test [13] and in test [14] was “inactive” in each case.

Turning to `OC[C@H]1O[C@@H](OC[C@H]2O[C@@H](OC/C=C/c3ccccc3)[C@H](O)[C@@H](O)[C@@H]2O)[C@@H](O)[C@@H]1O`, the Potency result in test [1], in test [3], in test [4], in test [5], in test [7] and in test [8] was “inactive” throughout. Further, the outcome in [9], in test [11], in test [12], in [13] and in test [14] was “inactive” throughout. The Potency in test [6] was 10.3 µM (active).

`O=C(N/N=C/c1ccc(O)c(O)c1)c1cc2ccccc2cc1O`: the Potency in test [1] was 5.41 µM (active); in [15], 20.5 µM (active); in [6], 0.707 µM (active). Moreover, the Potency entry in [2], in test [3], in [4], in test [5], in test [7] and in test [8] was “inactive” in each case.

On to `CC(C)c1cc(C(=O)N2CC[C@H](NC(=O)C3CC3)C2)n[nH]1`, for which the Potency result in test [1], in [2], in [3], in test [4], in [5] and in test [6] was “inactive” in each case. In addition, the Potency entry in test [7] and in [8] was “inactive” in each case.

Take `O=C(/C=C/c1cccc(S(=O)(=O)Nc2ccccc2)c1)NO`: the Potency in test [1] is 252 nM (active) and 332 nM (active). The Potency entry in [2], in test [3], in test [4], in [5], in test [7] and in test [8] was “inactive” throughout.

With `CCC(O)C(C)C1CCC(C(C)C(=O)O)O1` (stereo not given), the Potency result in test [1], in [3], in test [4], in test [5] and in [7] was “inactive” throughout. Moreover, the Potency in [6] is 10.6 µM (active).

Turning to `Nc1nc(-n2cc(C(=O)O)c(=O)c3cc(F)c(N4CC(O)C4)c(Cl)c32)c(F)cc1F`, the Potency result in test [1], in test [4], in test [5] and in [8] was “inactive” each time. For the same compound, the activity is -21.4% in test [16], -1.6% in [18] and -1.85% in test [19]. Besides, the activity change, negative = inhibition in test [17] worked out at 0.345%.

For the compound `[N-]=[N+]=N[C@]1(CO)O[C@@H](n2ccc(=O)[nH]c2=O)[C@@H](O)[C@@H]1O`, the Potency entry in test [1], in test [2], in test [3], in test [4], in test [5] and in [6] was “inactive” each time. Further, the Potency entry in [7] and in test [8] was “inactive” in each case.

For the compound `Cc1cc(C)c(Nc2ccnc(Nc3ccc(C#N)cc3)n2)c(C)c1`, the Potency in test [1] was 4.09 µM (active); in test [15] it was 5.15 µM (active). Moreover, the Potency entry in [3], in [4], in [5], in test [6], in [7] and in [8] was “inactive” in each case.

Turning to `O=C(O)c1cc(I)ccc1NC(=O)[C@H](Cc1ccccc1)NCc1ccccc1`, the Potency entry in test [1], in [3], in test [4], in test [5] and in test [6] was “inactive” throughout.

In the case of `COc1cc(OC)c(/C=C/S(=O)(=O)Cc2ccc(OC)c(NCC(=O)O)c2)c(OC)c1`, the Potency was 51.5 nM (active) and 46.8 nM (active) in test [1]; 3.36 µM (active) in [6]. Further, the Potency result in test [3], in [4], in test [5] and in test [7] was “inactive” throughout.

These data come from PubChem BioAssay (NCATS).
